Experimental findings from PubChem BioAssay (Tox21) are described below.

Test [1] can be described thus: qHTS assay for small molecules that induce genotoxicity in human embryonic kidney cells expressing luciferase-tagged ATAD5 (AID 651632). Further: nearly all actives have a fitted effect of over 15% in size. An outline of the steps:
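Quantitative HTS in HEK293T expressing luciferase-tagged ATAD5, whose levels rise upon DNA damage. Exposure ran 16 hr at 37C and 5% CO2, with luminescence read 30 min after Amplite addition at room temperature.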
(qHTS replaces the single test concentration by a dilution series.)

Test [2] in a line: qHTS assay for small molecule agonists of the p53 signaling pathway - cell viability (AID 651633; calls by dose curve; further: nearly all actives have a fitted effect of over 30% in size; further: potency means the concentration at half of the fitted maximal effect). The procedure, abridged:
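Viability counter-read: CellTiter-Glo luminescence (30 min, room temperature) in the same p53RE-bla plates. These plates had been exposed to compounds for 16 h at 37 C.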

The nature of test [3]: qHTS assay for small molecules that induce genotoxicity in human embryonic kidney cells expressing luciferase-tagged ATAD5 - cell viability (AID 651634; calls by dose curve; further: nearly all actives have a fitted effect of over 25% in size; further: potency means the concentration at half of the fitted maximal effect). The procedure, abridged: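 After 15.5 hr incubation with compound at 37C, 5% CO2, HEK293T ATAD5-luciferase cells received CellTiter-Fluor reagent; fluorescence intensity was quantified following 30 min at 37C.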
Test [4] in a line: qHTS assay for small molecule disruptors of the mitochondrial membrane potential - cell viability (AID 720634; calls by dose curve;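 further: human HepG2 liver cancer cells; series mostly up to about 83 µM; nearly all actives have a fitted effect of over 20% in size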). An outline of the steps: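 ATP-based luminescent viability readout (CellTiter-Glo, 30 min, room temperature) in HepG2 cells multiplexed with the m-MPI membrane potential dye; compound exposure lasted 1 hr at 37 C.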
The nature of test [5]: qHTS assay to test for compound auto fluorescence at 590 nm (red) in HepG2 cells (AID 720674). The procedure, abridged: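 Red autofluorescence (Ex/Em 540/590 nm, Rose Bengal sodium equivalents) was measured in HepG2 cells, 2,000 per well in MEM plus 10% FBS, plated overnight at 37 C. Readings were taken 1 hr after adding 23 nL compound or DMSO, at 37 C and 5% CO2.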
A short description of test [6]: qHTS assay to test for compound auto fluorescence at 535 nm (green) in HepG2 cells (AID 720675).
The nature of test [7]: qHTS assay to test for compound auto fluorescence at 460 nm (blue) in HEK293 cells (AID 720678). Further: potency means the concentration at half of the fitted maximal effect. The procedure, abridged:
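HEK293 cells (2,000/well, medium with 10% dialyzed FBS) attached 4-5 hr, then exposed to compound overnight at 37C, 5% CO2. Blue fluorescence read at 405/460 nm, with triamterene as reference fluorophore.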

The nature of test [8]: qHTS assay to test for compound auto fluorescence at 590 nm (red) in HEK293 cells (AID 720679). The procedure, abridged:
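HEK293 cells (2,000/well, 10% dialyzed FBS) attached 4-5 hr, then dosed with compound or DMSO and incubated overnight at 37C, 5% CO2. Red fluorescence read at 540/590 nm, Rose Bengal sodium as reference fluorophore.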

Results filed as inconclusive are left out. Active and inactive are the calls of the source. Unless noted, the call rests on the fitted dose curve; in most records, active means well fitted curve in the direction sought with a large enough effect in the repeat runs; inconclusive means weak or mixed curves; inactive means no such curve, though single readings can be large; an effect the other way counts as inactive or inconclusive.
Tags describe the fitted curve by direction and shape or compound fluorescence and quenching.

As to `C[C@]12CC[C@@H]3c4ccc(O)cc4CC[C@H]3[C@@H]1CC[C@@H]2OP(=O)(O)O`, the Potency result in test [1], in test [2], in test [3], in test [4], in test [5] and in test [6] was “inactive” each time. Besides, the Potency result in test [7] and in test [8] was “inactive” in each case.

As to `C[C@H](O)[C@H](O)[C@H]1CNc2nc(N)[nH]c(=O)c2N1`, the Potency result in test [1], in test [2], in test [3], in test [4], in test [5] and in test [6] was “inactive” in each case. Besides, the Potency entry in test [8] is “inactive”. Further, the Potency in test [7] is 12.6 µM [fluorescent] (active).

Regarding `Cc1ccccc1OCC(O)CNCCOc1ccc(C(N)=O)cc1` (stereo not given), the Potency entry in test [1], in test [2], in test [3], in test [4], in test [5] and in test [6] was “inactive” throughout. For the same compound, the Potency result in test [7] and in test [8] was “inactive” in each case.

On to `O=C(NOC[C@H](O)CO)c1ccc(F)c(F)c1Nc1ccc(I)cc1F`, for which the Potency entry in test [1], in test [2], in test [3], in test [4], in test [5] and in test [6] was “inactive” throughout. Also, the Potency entry in test [7] and in test [8] was “inactive” in each case.

Consider `FC(F)(F)C(F)(F)C(F)(F)C(F)(F)C(F)(F)C(F)(F)F`, for which the Potency entry in test [1], in test [2], in test [3], in test [4], in test [5] and in test [6] was “inactive” each time. Further, the Potency result in test [7] and in test [8] was “inactive” in each case.

Consider `CO[C@@H]1[C@@H](O[C@@H]2O[C@H](C)[C@@H](O[C@H]3C[C@@](C)(O)[C@@H](OC(=O)CC(C)C)[C@H](C)O3)[C@H](N(C)C)[C@H]2O)[C@@H](CC=O)C[C@@H](C)[C@@H](O)/C=C/C=C/C[C@@H](C)OC(=O)C[C@H]1O`, for which the Potency entry in test [1], in test [2], in test [3], in test [4], in test [5] and in test [6] was “inactive” throughout. The Potency entry in test [7] and in test [8] was “inactive” in each case.

`C[N@+]12CCCC[C@@H]1CCC(=C(c1cccs1)c1cccs1)C2`: the Potency result in test [1], in test [2], in test [3], in test [4], in test [5] and in test [6] was “inactive” throughout. In addition, the Potency entry in test [7] and in test [8] was “inactive” in each case.

For `COc1ccc2c(c1)OC(C)(C)C(c1ccccc1)C2c1ccc(OCCN2CCCC2)cc1` (stereo not given), the Potency entry in test [1], in test [4], in test [5], in test [6], in test [7] and in test [8] was “inactive” each time. The Potency in test [2] is 29.8 µM (active); in test [3] it was 26.6 µM (active).

As for `C[C@]12CCC(=O)C=C1CC[C@@H]1[C@@H]2[C@@H](O)C[C@@]2(C)[C@H]1CC[C@]2(O)C(=O)COP(=O)(O)O`, the Potency entry in test [1], in test [2], in test [3], in test [4], in test [5] and in test [6] was “inactive” throughout. In addition, the Potency result in test [7] and in test [8] was “inactive” throughout.

As for `CCN(CC)CCOc1ccccc1OC`, the Potency result in test [1], in test [2], in test [3], in test [4], in test [5] and in test [6] was “inactive” in each case. The Potency entry in test [7] and in test [8] was “inactive” throughout.

Consider `CC(C)(C)C1(O)CCN2CC3c4ccccc4CCc4cccc(c43)C2C1` (stereo not given), for which the Potency entry in test [1], in test [3], in test [4], in test [5], in test [6] and in test [7] was “inactive” each time. The Potency result in test [8] is “inactive”. Further, the Potency in test [2] is 13.3 µM (active).

On to `CC[C@@H](C(=O)[C@@H](C)[C@@H](O)[C@H](C)[C@@H]1O[C@@H]([C@@H](CC)C(=O)O)CC[C@@H]1C)[C@H]1O[C@]2(C=C[C@@H](O)[C@]3(CC[C@@](C)([C@H]4CC[C@](O)(CC)[C@H](C)O4)O3)O2)[C@H](C)C[C@@H]1C`, for which the Potency entry in test [1], in test [2], in test [4], in test [5], in test [6] and in test [7] was “inactive” throughout. Besides, the Potency result in test [8] was “inactive”. Moreover, the Potency in test [3] is 8.41 µM (active).

In the case of `CC(=O)N[C@@H]1C(O[C@H]2O[C@H](C(=O)O)C(O)[C@H](O)[C@H]2O)[C@H](O)[C@@H](CO)O[C@H]1O[C@@H]1C(C(=O)O)O[C@@H](O[C@H]2[C@H](O)[C@@H](CO)OC(O)[C@@H]2NC(C)=O)[C@H](O)[C@H]1O` (stereo not given in full), the Potency result in test [1], in test [2], in test [3], in test [4], in test [5] and in test [6] was “inactive” in each case. Also, the Potency entry in test [7] and in test [8] was “inactive” each time.

`CCN(CC)CCCC(C)Nc1cc(/C=C/c2ccccc2Cl)nc2cc(Cl)ccc12` (stereo not given): the Potency result in test [1], in test [2], in test [3], in test [4], in test [5] and in test [6] was “inactive” throughout. Besides, the Potency entry in test [7] and in test [8] was “inactive” each time.

As for `C[C@H](N)C(=O)N[C@@H](C)P(=O)(O)O`, the Potency result in test [1], in test [2], in test [3], in test [4], in test [5] and in test [6] was “inactive” throughout. The Potency result in test [7] and in test [8] was “inactive” each time.

Turning to `CCN(CC)CCC(=O)N1c2ccccc2Sc2ccc(C(F)(F)F)cc21`, the Potency result in test [1], in test [2], in test [3], in test [4], in test [5] and in test [6] was “inactive” each time. Besides, the Potency entry in test [7] and in test [8] was “inactive” throughout.

Turning to `CO/N=C(\C(=O)N[C@@H]1C(=O)N2C(C(=O)O)=CCS[C@H]12)c1csc(N)n1`, the Potency result in test [1], in test [2], in test [3], in test [4], in test [5] and in test [6] was “inactive” in each case. In addition, the Potency result in test [7] and in test [8] was “inactive” in each case.

Consider `NC(=O)C[C@@H](N)C(=O)O`, for which the Potency entry in test [1], in test [2], in test [3], in test [4], in test [5] and in test [6] was “inactive” each time. Besides, the Potency result in test [7] and in test [8] was “inactive” in each case.

On to `CN(C)CCCN1c2ccccc2C(C)(C)c2ccccc21`, for which the Potency result in test [1], in test [2], in test [3], in test [4], in test [5] and in test [6] was “inactive” throughout. Besides, the Potency entry in test [7] and in test [8] was “inactive” in each case.

Consider `N[C@H](CCC(=O)O)C(=O)O`, for which the Potency result in test [1], in test [2], in test [3], in test [4], in test [5] and in test [6] was “inactive” each time. In addition, the Potency result in test [7] and in test [8] was “inactive” throughout.
